Assay results published in article PMC12864922, “TDP-43 directly inhibits mRNA accumulation in neurites through modulation of mRNA stability”.
The full ranking holds about 9,900 sequences; the median of “r (bound/input frequency ratio)” is about 0.7, and the highest 2% start at about 6.5. Only a selection was taken, and the highest values are over-represented in it overall.

B1: ENSMUSG00000022095.66|Fam160b2 (ssRNA)
RNA: GGGAGUUCUACAGUCCGACGAUCGCUUCGAUAUCCGCAUGCUAACAACUCCAGGGGCCAGGGAGAUGAACUGCUGUCUUUGAGGCUGGCUAAAAAAACAAUCCAGUCCAGAGAGAUGGGGAGGGGGGGAGCAAGAACCCUGUCUGUUACAUUAGGUAUCAUGGAAGCUGCUAAGACUCGGCAGGUUUCUCCGAGGCUUCACGAACAGUAGUGGAGGAGACAGAGGAGGAGGCUGAGGGGAAGCCCCCUCUUCCUGCUCUACCCUCCUGGAGGCUGUUGCAAAAUUCCCAACUGCCUCCUGGCACUCUUGCGGUCGCACUAGUGUGGAAUUCUCGGGUGUCAAGG
B2: ENSMUSG00000004113.466|Cacna1b (ssRNA)
RNA: GGGAGUUCUACAGUCCGACGAUCGCUUCGAUAUCCGCAUGCUAUGAAGGUUUGUCGCAAAAAUUUAUAUUUAACAGUGUUGAGAGAGAGAGAGAGAGAGCGAGAGAGAGAGAGAUCCAGUCAUGCAACACAAAUGGGAUCUACUUUUAAACAACAGUCCUUUGACUAGUUUGCUGCCUGAAUAAUAUUUACAAACUAAACUUUGGAUUCUGCUCUUGUUUCUACAAUGAUUUUUUGUAUAAAGCAAAGUCCUUGGAUUAAAUAAAAACAACCCAAAAAAAAAAUCAAAAUCAAAACCCAGGAUCUCUUGCGGUCGCACUAGUGUGGAAUUCUCGGGUGUCAAGG
B3: ENSMUSG00000031028.203|Tub|203:207;209:214 (ssRNA)
RNA: GGGAGUUCUACAGUCCGACGAUCGCUUCGAUAUCCGCAUGCUAUCCUUUCUCUUCCCAGUUCCAGAGAUGAAACCCCUCCGAGUUAAUGUAUAAGGUUGGAAACCUUUCAGUAGGGAAUCAGGCAGUUCCCUGUUGAAAGUUGUCUGAGUUUUUGCACACCAUUCUGAUCUGAUGUGGCCUGUGCCUGGCUCCUCUAUGAGGACUUCGAGCUGUGCACAGACCUUAGCAGGACCACUGCACACUUACACACACACACACAGGCAGCCCAAGGGUUCUGGGGCUGGGCUUGGACACGCCCUCCACUCUUGCGGUCGCACUAGUGUGGAAUUCUCGGGUGUCAAGG
B4: ENSMUSG00000061578.408|Ksr2 (ssRNA)
RNA: GGGAGUUCUACAGUCCGACGAUCGCUUCGAUAUCCGCAUGCUAAUCAGUCUCUUCCCGGAGGAAGCAUCCGGGGGAAAUGUAUUCCUUCGCCCUGCAAGGAGCCAAUGGGAAGAGAGGGGACCAUAUAGUUAGAGACAUUCCCUACCCCCCGACCACUGACCCGUCCAGACCCUCGCUUCUUACAAUGCCUCUUCUUCUGCCAGACCAGCCACCUGCCCCACUAACACCAAAUGGCUUCUGUCCCUGCUUCACGUUGCAAAUCCUUCAAGACAGAAGUUUCAGAGGGGAUAGUUCCUUCUAACCUCUUGCGGUCGCACUAGUGUGGAAUUCUCGGGUGUCAAGG
B5: ENSMUSG00000031028.686|Tub (ssRNA)
RNA: GGGAGUUCUACAGUCCGACGAUCGCUUCGAUAUCCGCAUGCUAUAUUUUUGUUCAAAAUUAUCUGGAGUUUUAGACAAACUUGCAAAACUGUGCUUUUAUUAAGUGACUUUUUGAAUAAACUUUUUGGUAUUCUGAAGCAAAUGUAUUUAUUUAUUGGUAUGUGCAAUGACAAACUUGGUAUUUUCCCAUAAUGACAUUAUGUAUGUUGUAGAAUUUAGUGUUUGUCUAAGUACAGACAUGUAUCAACACAUUAAACUUGAACUGUUUGACGGCUGUGUCCUUGGUUUUCAUAGAGAAGAGAACUCUUGCGGUCGCACUAGUGUGGAAUUCUCGGGUGUCAAGG
B6: ENSMUSG00000029636.181|Wasf3 (ssRNA)
RNA: GGGAGUUCUACAGUCCGACGAUCGCUUCGAUAUCCGCAUGCUACACAGCUCUCUUCUCUCCUGUUGUCGGCACAUUUUCAAUUUUAAAAAGUACCUCACAAGAUAAACUUGAUUCAGCCAGUUGCCCGGGCAGAGACCUGACUUCCCCUCUCCUGCCCUGAUCCUUUUUACCAAAUGGCGAUUCCAUAGUCCUGGCUGAGGCAGGGGCUCAAAGUCCAGUGUCUGCUUUGCAAUUCUGGAAGGACAGCUGCUUAUUUAAAUAAGUCUGUGAUAUCCGCAGGCUUGGGUUACAGGGAGGACCUUCUCUUGCGGUCGCACUAGUGUGGAAUUCUCGGGUGUCAAGG
B7: ENSMUSG00000029028.53|Lrrc47|5:9;12:16;18:22;45:49;64:68;70:74;86:90;93:97;118:122;134:139;141:145;147:151;163:168;170:174;191:195;197:201;208:212;214:218;235:2 … (ssRNA)
RNA: GGGAGUUCUACAGUCCGACGAUCGCUUCGAUAUCCGCAUGCUAUGUCACACAAGCAUACGCACACCUGUAGAUCUUUGUAGGUGUAGCAUACCUGUAGGUAUCUGGCACACGCAUACCUGUAGAUGUCACACAAGCACACGAUAUGCUGUAGGUAUCUGGCACACCUGUAGGUGUCACACACGCACACGCACACCUGUGGGUGUCACACACGCACACCUGUAGGUGUCUGUAGCACACGCAUACCUGCAGCACACGCACACCUGUAGAUCUCUAUAGCACACGCACACCUGUAGGGGUCUGUGCUCUUGCGGUCGCACUAGUGUGGAAUUCUCGGGUGUCAAGG
B8: ENSMUSG00000028439.167|Fam219a (ssRNA)
RNA: GGGAGUUCUACAGUCCGACGAUCGCUUCGAUAUCCGCAUGCUAUACAGUGAGCCAAGUGGCUGUAUGAUAUGGUAUGGUAUGGUAUGGUAUGGUAUGGUAUGGUAUGCACAUGUGUGUGCAUGUGUGUGUGCCUGUGUGUGUGCGUGUGCGUGUGUGUAUGUGUGUGCGUGUGUGUGUGUGUGUGUUGUACCCGAGUGUGUGUUGAGCCUAUCUGUCCAGGGAACCAGAUUGGUGUCCGAGAUGAGGAAAUGGCUGUGGCCUGGGAAAUCAGUGAGAGGCCGCUUGGGAAUGAGAAUGCAGUGCUCUUGCGGUCGCACUAGUGUGGAAUUCUCGGGUGUCAAGG
B9: ENSMUSG00000028439.165|Fam219a (ssRNA)
RNA: GGGAGUUCUACAGUCCGACGAUCGCUUCGAUAUCCGCAUGCUAAGCUUAAGGAAAUACAGUGAGCCAAGUGGCUGUAUGAUAUGGUAUGGUAUGGUAUGGUAUGGUAUGGUAUGGUAUGCACAUGUGUGUGCAUGUGUGUGUGCCUGUGUGUGUGCGUGUGCGUGUGUGUAUGUGUGUGCGUGUGUGUGUGUGUGUGUUGUACCCGAGUGUGUGUUGAGCCUAUCUGUCCAGGGAACCAGAUUGGUGUCCGAGAUGAGGAAAUGGCUGUGGCCUGGGAAAUCAGUGAGAGGCCGCUUGGGAAUCUCUUGCGGUCGCACUAGUGUGGAAUUCUCGGGUGUCAAGG
B10: ENSMUSG00000028439.166|Fam219a (ssRNA)
RNA: GGGAGUUCUACAGUCCGACGAUCGCUUCGAUAUCCGCAUGCUAAGGAAAUACAGUGAGCCAAGUGGCUGUAUGAUAUGGUAUGGUAUGGUAUGGUAUGGUAUGGUAUGGUAUGCACAUGUGUGUGCAUGUGUGUGUGCCUGUGUGUGUGCGUGUGCGUGUGUGUAUGUGUGUGCGUGUGUGUGUGUGUGUGUUGUACCCGAGUGUGUGUUGAGCCUAUCUGUCCAGGGAACCAGAUUGGUGUCCGAGAUGAGGAAAUGGCUGUGGCCUGGGAAAUCAGUGAGAGGCCGCUUGGGAAUGAGAAUCUCUUGCGGUCGCACUAGUGUGGAAUUCUCGGGUGUCAAGG
B11: ENSMUSG00000028439.168|Fam219a (ssRNA)
RNA: GGGAGUUCUACAGUCCGACGAUCGCUUCGAUAUCCGCAUGCUAGAGCCAAGUGGCUGUAUGAUAUGGUAUGGUAUGGUAUGGUAUGGUAUGGUAUGGUAUGCACAUGUGUGUGCAUGUGUGUGUGCCUGUGUGUGUGCGUGUGCGUGUGUGUAUGUGUGUGCGUGUGUGUGUGUGUGUGUUGUACCCGAGUGUGUGUUGAGCCUAUCUGUCCAGGGAACCAGAUUGGUGUCCGAGAUGAGGAAAUGGCUGUGGCCUGGGAAAUCAGUGAGAGGCCGCUUGGGAAUGAGAAUGCAGUGGACUGACUCUUGCGGUCGCACUAGUGUGGAAUUCUCGGGUGUCAAGG
B12: ENSMUSG00000028439.169|Fam219a (ssRNA)
RNA: GGGAGUUCUACAGUCCGACGAUCGCUUCGAUAUCCGCAUGCUAAGUGGCUGUAUGAUAUGGUAUGGUAUGGUAUGGUAUGGUAUGGUAUGGUAUGCACAUGUGUGUGCAUGUGUGUGUGCCUGUGUGUGUGCGUGUGCGUGUGUGUAUGUGUGUGCGUGUGUGUGUGUGUGUGUUGUACCCGAGUGUGUGUUGAGCCUAUCUGUCCAGGGAACCAGAUUGGUGUCCGAGAUGAGGAAAUGGCUGUGGCCUGGGAAAUCAGUGAGAGGCCGCUUGGGAAUGAGAAUGCAGUGGACUGAAAGCACCUCUUGCGGUCGCACUAGUGUGGAAUUCUCGGGUGUCAAGG
B13: ENSMUSG00000028439.163|Fam219a (ssRNA)
RNA: GGGAGUUCUACAGUCCGACGAUCGCUUCGAUAUCCGCAUGCUAUCUUCAAGAGCAAGCUUAAGGAAAUACAGUGAGCCAAGUGGCUGUAUGAUAUGGUAUGGUAUGGUAUGGUAUGGUAUGGUAUGGUAUGCACAUGUGUGUGCAUGUGUGUGUGCCUGUGUGUGUGCGUGUGCGUGUGUGUAUGUGUGUGCGUGUGUGUGUGUGUGUGUUGUACCCGAGUGUGUGUUGAGCCUAUCUGUCCAGGGAACCAGAUUGGUGUCCGAGAUGAGGAAAUGGCUGUGGCCUGGGAAAUCAGUGAGAGGCUCUUGCGGUCGCACUAGUGUGGAAUUCUCGGGUGUCAAGG
B14: ENSMUSG00000028439.164|Fam219a (ssRNA)
RNA: GGGAGUUCUACAGUCCGACGAUCGCUUCGAUAUCCGCAUGCUAAGAGCAAGCUUAAGGAAAUACAGUGAGCCAAGUGGCUGUAUGAUAUGGUAUGGUAUGGUAUGGUAUGGUAUGGUAUGGUAUGCACAUGUGUGUGCAUGUGUGUGUGCCUGUGUGUGUGCGUGUGCGUGUGUGUAUGUGUGUGCGUGUGUGUGUGUGUGUGUUGUACCCGAGUGUGUGUUGAGCCUAUCUGUCCAGGGAACCAGAUUGGUGUCCGAGAUGAGGAAAUGGCUGUGGCCUGGGAAAUCAGUGAGAGGCCGCUUCUCUUGCGGUCGCACUAGUGUGGAAUUCUCGGGUGUCAAGG

What follows are binders tested against TDP-43 (Homo sapiens, UniProt Q13148 1-414) (assay: RNA Bind-n-Seq with designed 260-mer pool; 25 mM Tris-HCl, 150 mM KCl, 3 mM MgCl2, BSA (printed 500 mg/mL), 20 units/mL SUPERase IN; pH not stated; 500 nM RNA pool, 1 h, 4 C; TDP-43 5, 50, 500 nM; high values mean tight binding). Conditions: protein: recombinant; tags: SBP (GST cleaved off with PreScission; pGEX-GST-SBP).
Sequence of TDP-43 (Q13148 whole entry): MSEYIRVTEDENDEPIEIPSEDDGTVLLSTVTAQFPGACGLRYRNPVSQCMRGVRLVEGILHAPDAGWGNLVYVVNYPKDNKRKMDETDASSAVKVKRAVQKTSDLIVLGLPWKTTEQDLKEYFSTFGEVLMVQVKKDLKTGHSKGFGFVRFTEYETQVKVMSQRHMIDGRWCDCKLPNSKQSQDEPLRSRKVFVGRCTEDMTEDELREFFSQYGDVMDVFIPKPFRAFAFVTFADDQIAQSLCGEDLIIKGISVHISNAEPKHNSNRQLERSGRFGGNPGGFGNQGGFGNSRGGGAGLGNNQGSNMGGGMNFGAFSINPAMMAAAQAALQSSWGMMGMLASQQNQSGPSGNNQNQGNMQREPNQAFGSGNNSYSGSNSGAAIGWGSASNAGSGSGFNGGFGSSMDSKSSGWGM
Summary of the method: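 An in vitro-transcribed pool of 260-nt 3′ UTR oligos (500 nM) was incubated for 1 h at 4 °C with recombinant SBP-tagged TDP-43 at 5, 50 or 500 nM held on streptavidin beads. The buffer contained 25 mM Tris-HCl, 150 mM KCl, 3 mM MgCl2, BSA and SUPERase IN. Biotin-eluted bound RNA was sequenced, and binding, R, is each oligo's normalized read abundance in the bound sample over that in input.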

Row | Binder | binding signal
1 | B1 | 0.965 R (bound/input frequency ratio)
2 | B2 | 0.589 R (bound/input frequency ratio)
3 | B3 | 1.57 R (bound/input frequency ratio)
4 | B4 | 1.09 R (bound/input frequency ratio)
5 | B5 | 0.181 R (bound/input frequency ratio)
6 | B6 | 0.344 R (bound/input frequency ratio)
7 | B7 | 0.453 R (bound/input frequency ratio)
8 | B8 | 6.28 R (bound/input frequency ratio)
9 | B9 | 6.33 R (bound/input frequency ratio)
10 | B10 | 6.86 R (bound/input frequency ratio)
11 | B11 | 7.15 R (bound/input frequency ratio)
12 | B12 | 6.41 R (bound/input frequency ratio)
13 | B13 | 5.79 R (bound/input frequency ratio)
14 | B14 | 8.42 R (bound/input frequency ratio)
